# Results reported in the supplement of paper PMC8975748.
# Where a name gives a salt, the structure may show the parent alone.
# System: Saccharomyces cerevisiae BY4741 SeMeCo community
# Experiment: z-score of subpopulation abundance vs DMSO median, subpopulation auxotrophic for LU; higher = larger share of this subpopulation than in DMSO controls
# Settings: 10 µM; 24 h; SM minimal medium; subpopulation (auxotrophy): LU
# Description: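 Fluorescent four-plasmid SeMeCo (self-establishing metabolically cooperating S. cerevisiae BY4741 community; plasmids pH-mRuby2, pL-mWasabi, pU-eCFP, pM-TagRFP657) was grown 24 h in minimal SM medium with each Selleck FDA-approved drug at 10 µM in 384-well plates. Cells were fixed and imaged by high-content confocal microscopy. For each auxotrophic subpopulation (and the prototroph), a z-score gives the deviation from the DMSO vehicle-control population median.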
row,Structure (SMILES),z-score of subpopulation abundance
1,CN(C)C(=O)Oc1ccc[n+](C)c1 [Pyridostigmine Bromide],0.57
2,CCN(CC)CCOC(=O)C(O)(c1ccccc1)c1ccccc1 [Benactyzine hydrochloride],1.57
3,CC[C@H]1[C@@H]2C[C@H]3[C@@H]4N(C)c5ccccc5[C@]45C[C@@H]([C@@H]2[C@H]5O)N3[C@@H]1O [Ajmaline],-0.26
4,CC[C@H]1CN2CC[C@]3(C(=O)Nc4ccccc43)[C@@H]2C[C@@H]1/C(=C\OC)C(=O)OC [Rhynchophylline],0.24
5,Cc1cc(C(C#N)c2ccc(Cl)cc2)c(Cl)cc1NC(=O)c1cc(I)cc(I)c1O (stereo not given) [Closantel],0.89
6,CN(C)[C@@H]1C(=O)C(C(N)=O)=C(O)[C@@]2(O)C(=O)C3=C(O)c4c(O)ccc(Cl)c4[C@@](C)(O)[C@H]3C[C@@H]12 [Chlortetracycline HCl],-0.72
7,CN1[C@@H]2C[C@@H](OC(=O)[C@H](CO)c3ccccc3)C[C@H]1[C@@H]1O[C@@H]12 [Scopolamine HBr trihydrate],-0.6
8,CCOC(=O)Nc1ccc(NCc2ccc(F)cc2)cc1N [Retigabine],-1.25
9,CN(C)C(=O)Oc1cccc([N+](C)(C)C)c1 [Neostigmine Bromide],0.79
10,C=CC[C@]1(O)CC[C@H]2[C@@H]3CCC4=CC(=O)CCC4=C3C=C[C@@]21C [Altrenogest],-0.55
11,NCCc1c[nH]c2ccc(O)cc12 [Serotonin HCl],-0.51
12,COc1cc2c(cc1OC)C1CC(=O)C(CC(C)C)CN1CC2 (stereo not given) [Tetrabenazine (Xenazine)],-0.11
13,O=C(O[C@H]1C[N+]2(CCCOc3ccccc3)CCC1CC2)C(O)(c1cccs1)c1cccs1 [Aclidinium Bromide],0.07
14,CN(C)[C@@H]1C(=O)C(C(N)=O)=C(O)[C@@]2(O)C(=O)C3=C(O)c4c(O)cccc4[C@@](C)(O)[C@H]3[C@H](O)[C@@H]12 [Oxytetracycline (Terramycin)],0.73
15,CN1C(=O)COc2c(C(=O)NC3CN4CCC3CC4)cc(Cl)cc21 (stereo not given) [Azasetron HCl],-0.43
16,C[C@H]1O[C@H](O[C@H]2[C@H](O)[C@@H](O)[C@@H](O)[C@H](O)[C@@H]2O)[C@@H](N)C[C@@H]1NC(=N)C(=O)O [Kasugamycin hydrochloride],0.49
17,C=CN1CCCC1=O.II [Povidone iodine],0.69
18,COc1ccc2c3c([nH]c2c1)C(C)=NCC3 [Harmaline],-7.5
19,CN1[C@@H]2CC[C@H]1C[C@@H](OC(=O)C(CO)c1ccccc1)C2 (stereo not given in full) [Atropine sulfate monohydrate],-0.08
20,CN1c2ccccc2C(NCCCCCCC(=O)O)c2ccc(Cl)cc2S1(=O)=O (stereo not given) [Tianeptine sodium],-0.24

row,Structure (SMILES),z-score of subpopulation abundance
1,CC(=O)OCC1=C(C(=O)O)N2C(=O)C(N)C2SC1 (stereo not given) [7-Aminocephalosporanic acid],0.09
2,CC[C@@]1(O)C(=O)OCc2c1cc1n(c2=O)Cc2cc3ccccc3nc2-1 [Camptothecin],-0.54
3,C#C[C@]1(O)C=C[C@H]2[C@@H]3CCC4=CC(=O)CC[C@@H]4[C@H]3CC[C@@]21CC [Gestodene],-0.97
4,CN(C)[C@@H]1C(=O)C(C(N)=O)=C(O)[C@@]2(O)C(=O)C3=C(O)c4c(O)cccc4[C@@](C)(O)[C@H]3[C@H](O)[C@@H]12 [Oxytetracycline Dihydrate],-0.6
5,C[CH2][Hg][S]c1ccccc1C(=O)[O-].[Na+] [Thimerosal],11.1
6,CN[C@@H]1[C@@H](O)[C@@H](O[C@@H]2[C@@H](O)[C@H](O[C@H]3O[C@H](CN)CC[C@H]3N)[C@@H](N)C[C@H]2N)OC[C@]1(C)O.CN[C@@H]1[C@@H](O)[C@@H](O[C@@H]2[C@@H](O)[C@H](O[C@H]3O[C@H]([C@@H](C)N)CC[C@H]3N)[C@@H](N)C[C@H]2N)OC[C@]1(C)O.CN[C@@H]1[C@@H](O)[C@@H](O[C@@H]2[C@@H](O)[C@H](O[C@H]3O[C@H]([C@@H](C)NC)CC[C@H]3N)[C@@H](N)C[C@H]2N)OC[C@]1(C)O [Gentamicin Sulfate],-0.15
7,CCN1CC2(OC(=O)c3ccccc3NC(C)=O)CCC(OC)C34C1C(CC23)C1(O)CC(OC)C2CC4C1(O)C2OC (stereo not given) [Lappaconitine],0.55
8,Cc1cc(O)ccc1Cl [Chlorocresol],-0.74
9,CCCCCCCCCCCCCCCC[n+]1ccccc1 [Cetylpyridinium Chloride],4.67
10,C=C(C)[C@H]1Cc2c(ccc3c2O[C@@H]2COc4cc(OC)c(OC)cc4[C@@H]2C3=O)O1 [Rotenone (Barbasco)],0.18
11,Cn1cc(C2=C(c3cn(C4CCN(Cc5ccccn5)CC4)c4ccccc34)C(=O)NC2=O)c2ccccc21,0.66
12,CCN(C)C(=O)Oc1cccc([C@H](C)N(C)C)c1 [Rivastigmine],-1.09
13,CCCN1C[C@H](CSC)C[C@@H]2c3cccc4[nH]cc(c34)C[C@H]21 [Pergolide Mesylate],-0.8
14,COc1ccc2c(c1)[C@]13CCCC[C@@H]1[C@H](C2)N(C)CC3 [Dextromethorphan hydrobromide hydrate],0.05
15,Nc1nc(N)nc(NC2CC2)n1 [Cyromazine],0.73
16,C[C@@H]1CC[C@H]2[C@@H](C)C(=O)O[C@@H]3O[C@@]4(C)CC[C@@H]1[C@]32OO4 [Artemisinin],-0.94
17,CC(C)(O)C(Cl)(Cl)Cl [Chlorobutanol],0.52
18,C[N+]1(C)[C@@H]2C[C@@H](OC(=O)[C@H](CO)c3ccccc3)C[C@H]1[C@@H]1O[C@@H]12 [Methscopolamine],0.27
19,C[C@@H]1O[C@@H](O[C@H]2C[C@@H](O)[C@]3(CO)[C@H]4[C@H](O)C[C@]5(C)[C@@H](C6=CC(=O)OC6)CC[C@]5(O)[C@@H]4CC[C@]3(O)C2)[C@H](O)[C@H](O)[C@H]1O [Ouabain],-0.53
20,CC(C)N(CCC(C(N)=O)(c1ccccc1)c1ccccn1)C(C)C (stereo not given) [Disopyramide],-0.22
